U2OS ROS induce: cancer cell ROS induction | 46,000 tested, 2% active | ROS induction (% of piperlongumine), % at 10 µM | AID 624156 | U2OS ROS induction, H2DCF-DA fluorescence; in the data active means ROS induction above about 79%, passing the limit was not always enough
Hits are given with their value. The entries come from a sample that favours hits as a whole.

Screening Cc1ccc(S(=O)(=O)N(C)C[C@@H]2Oc3ccc(NC(=O)Nc4ccccc4)cc3CC(=O)N([C@H](C)CO)C[C@H]2C)cc1 returned U2OS ROS induce inactive.
COc1ccc(NC(=O)N(C)C[C@@H]2Oc3ccc(NC(=O)NC(C)C)cc3CC(=O)N([C@@H](C)CO)C[C@@H]2C)cc1 was read as U2OS ROS induce inactive.
For Cc1ccc(CSc2nc3ccccc3c(=O)n2CCc2ccccc2)cc1 the results were U2OS ROS induce inactive.
For COc1cc2c(cc1OC)CN(C(=O)[C@H]1[C@@H]3C(=O)O[C@@H](c4ccccc4)[C@@H](c4ccccc4)N3[C@@H](c3ccccc3OCCO)[C@]13C(=O)Nc1ccc(C#CCCO)cc13)CC2 the results were U2OS ROS induce 120.
`N#Cc1c(-c2ccccc2Cl)c(C#N)c2nc3ccccc3n2c1N` gave U2OS ROS induce inactive.
`CCc1cccc(NC(=O)O[C@H]2[C@H](OC(=O)Nc3ccccc3)[C@@H](OC(=O)Nc3ccccc3)[C@@H](OC)O[C@@H]2CO)c1` gave U2OS ROS induce inactive.
For COCCCNC(=O)[C@@]1(Cc2ccccc2CN=[N+]=[N-])N=C(c2ccc(OCCCO)cc2)O[C@H]1c1ccccc1 the results were U2OS ROS induce inactive.
`Cc1cc(C(F)(F)F)c2c(n1)sc1c(=O)[nH]c(C)nc12` gave U2OS ROS induce 95.3.
`COc1ccc(NC(=O)Nc2cccc3c2O[C@@H](CN(C)C(=O)Nc2ccc(F)cc2)[C@H](C)CN([C@@H](C)CO)C3=O)cc1` gave U2OS ROS induce inactive.
COc1ccc([Si](C)(C)[C@@H]2[C@@H](CCO)O[C@]3(C(=O)N(c4ccccc4)c4ccccc43)[C@H]2C)cc1 was read as U2OS ROS induce inactive.
Screening Cc1noc(C)c1S(=O)(=O)Nc1ccc2c(c1)C(=O)N([C@H](C)CO)C[C@H](C)[C@H](CN(C)C(=O)Nc1ccccc1)O2 returned U2OS ROS induce inactive.
For Cc1cc(C(=O)Nc2cccc3c2O[C@@H](CN(C)Cc2ccc(Oc4ccccc4)cc2)[C@@H](C)CN([C@H](C)CO)C3=O)n(C)n1 the results were U2OS ROS induce inactive.
`COC(=O)c1ccc(NC(=O)C(C)N2c3cccc4cccc(c34)S2(=O)=O)cc1` (stereo unspecified) gave U2OS ROS induce inactive.
For COc1ccc(NC(=O)Nc2ccc3c(c2)C(=O)N([C@H](C)CO)C[C@H](C)[C@@H](CN(C)C(=O)C2CCCCC2)OCCCC[C@@H](C)O3)cc1 the results were U2OS ROS induce 114.
Screening COc1cc2c(cc1OC)CN(C(=O)[C@H]1[C@@H]3C(=O)O[C@@H](c4ccccc4)[C@@H](c4ccccc4)N3[C@@H](c3ccc(OCCO)cc3)[C@]13C(=O)Nc1ccc(C#CC4=CCCCC4)cc13)CC2 returned U2OS ROS induce inactive.
Cc1cc(C(=O)Nc2cccc3c2O[C@H](CN(C)Cc2ccc(-c4ccccc4)cc2)[C@H](C)CN([C@H](C)CO)C3=O)n(C)n1 was read as U2OS ROS induce inactive.
`C=C1C(=O)O[C@H]2[C@H]1[C@@H](OC(=O)/C(C)=C/C)C(OC(C)=O)/C(C(=O)OC)=C\CC[C@@]1(C)O[C@H]21` (stereo partly specified) gave U2OS ROS induce inactive.
C[C@H](CO)N1C[C@H](C)[C@H](CN(C)S(=O)(=O)c2ccc(Cl)cc2)Oc2ccc(NS(=O)(=O)c3ccccc3)cc2C1=O was read as U2OS ROS induce inactive.
`O=C(NCc1cccnc1)c1cnn2c(C(F)F)cc(C3CC3)nc12` gave U2OS ROS induce inactive.
O=C1N(CCS(=O)(=O)c2ccccc2)Cc2ccccc2[C@@H]2OC(c3ccc(OCCCO)cc3)=N[C@]12Cc1ccccc1 was read as U2OS ROS induce 387.
`COc1ccc(S(=O)(=O)N(C)C[C@@H]2Oc3c(NC(=O)NC(C)C)cccc3C(=O)N([C@@H](C)CO)C[C@H]2C)cc1` gave U2OS ROS induce inactive.
For COc1ccc(C)cc1N(CC(=O)Nc1cccc(Cl)c1Cl)S(C)(=O)=O the results were U2OS ROS induce 85.
`Cc1ccc(COc2ccc(I)cc2)cc1` gave U2OS ROS induce inactive.
Screening COc1ccccc1-c1cc(C(F)(F)F)nc(S(=O)(=O)CCCC(=O)N2CCOCC2)n1 returned U2OS ROS induce 90.
For CN(CC(=O)Nc1ccccc1[N+](=O)[O-])S(=O)(=O)c1ccc(Cl)cc1 the results were U2OS ROS induce inactive.
Screening CC(=O)OCC(=O)[C@@]12OC(C)(C)O[C@@H]1CC1C3C[C@H](F)C4=CC(=O)C=C[C@]4(C)[C@@]3(F)[C@@H](O)C[C@@]12C (stereo partly specified) returned U2OS ROS induce inactive.
Screening COc1cccc(-c2cnc3c(c2)C(=O)N([C@H](C)CO)C[C@H](C)[C@H](CN(C)C(=O)Nc2cccc4ccccc24)O3)c1 returned U2OS ROS induce 93.
`CC1CCN(CC(=O)Nc2sc3c(c2C(=O)Nc2ccccc2)CCCC3)CC1` gave U2OS ROS induce inactive.
COc1cc(NC(=O)Cn2nc(C(F)(F)F)c(Cl)c2C)cc(OC)c1OC was read as U2OS ROS induce inactive.
COCCCNC(=O)[C@]1(Cc2ccccc2CN=[N+]=[N-])N=C(c2ccc(OCCCO)cc2)O[C@@H]1c1ccccc1 was read as U2OS ROS induce inactive.
Cc1ccc(S(=O)(=O)N(C)C[C@H]2Oc3ccc(NC(=O)Nc4ccccc4)cc3CC(=O)N([C@@H](C)CO)C[C@@H]2C)cc1 was read as U2OS ROS induce 123.
C[C@H]1CN([C@@H](C)CO)C(=O)c2cc(NS(=O)(=O)c3cccs3)ccc2O[C@H]1CN(C)Cc1ccc(Oc2ccccc2)cc1 was read as U2OS ROS induce inactive.

Screens deposited in PubChem BioAssay by Broad Institute.
